The campaign covered roughly 360,000 compounds. About 25,000 (6.9%) were called active. Entries that show only a call come without a potency. Another 9% or so got no clear call; they are omitted. Calls come from the whole dose curve; as a rule, active = well fitted inhibition curve with a large enough effect; inconclusive = small, poorly fitted or top-dose-only effect; inactive = flat fitted curve, though single readings scatter. The sample as a whole holds a higher share of actives than the screen did.
Molecular target: Luciferin 4-monooxygenase (Photinus pyralis) (UniProt P08659)
Sequence (P08659 whole entry, looked up): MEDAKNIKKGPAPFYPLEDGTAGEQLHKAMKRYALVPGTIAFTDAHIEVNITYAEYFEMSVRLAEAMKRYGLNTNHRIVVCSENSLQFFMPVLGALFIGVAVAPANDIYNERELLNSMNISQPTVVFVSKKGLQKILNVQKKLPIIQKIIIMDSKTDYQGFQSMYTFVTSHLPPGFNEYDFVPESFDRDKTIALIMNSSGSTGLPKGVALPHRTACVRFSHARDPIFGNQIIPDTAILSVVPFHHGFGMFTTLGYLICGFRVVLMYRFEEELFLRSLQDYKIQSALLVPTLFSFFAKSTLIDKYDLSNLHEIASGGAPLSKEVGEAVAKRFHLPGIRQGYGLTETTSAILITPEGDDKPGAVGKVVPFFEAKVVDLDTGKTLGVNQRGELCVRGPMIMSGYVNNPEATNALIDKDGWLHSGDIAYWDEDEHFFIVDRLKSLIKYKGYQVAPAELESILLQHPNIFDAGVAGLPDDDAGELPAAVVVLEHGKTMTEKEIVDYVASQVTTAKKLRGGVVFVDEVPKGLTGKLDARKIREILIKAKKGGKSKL
Assay: qHTS profiling assay for firefly luciferase inhibitor/activator using purifed enzyme and Km concentrations of substrates (counterscreen for miR-21 project); note: nearly all actives have a fitted effect of over 55% in size
Settings: purified FLuc, luminescence inhibition; series mostly up to 57.5 µM
Summary of the method: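 Biochemical qHTS of compounds, final roughly 60 µM downward over six points, against 10 nM purified firefly luciferase using Km concentrations of substrates (10 uM D-luciferin, 10 uM ATP) in Tris acetate pH 7.5 buffer; luminescence output.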
Potency is the fitted concentration of half-maximal effect.

SMILES | Potency
Cc1cccc(CSc2nc3ccncc3n2CC(=O)N(C)C2CCCCC2)c1 | inactive
O=C(NCCC1=CCCCC1)c1ccc(-n2cncn2)cc1 | 15.1 µM (active)
COc1ccccc1C1CCN(C(=S)Nc2ccc(Br)cc2)CC1 | inactive
N#CCN(C(=O)COC(=O)C1CC2CCCC(C1)C2=O)c1ccccc1 (stereo not given) | inactive
COc1cc2ccccc2cc1C(=O)Nc1ccc(S(=O)(=O)Nc2cc(C)on2)cc1 | inactive
Cc1ccc(F)cc1NC(=O)CCSc1nc(-c2ccco2)cc(C(F)(F)F)n1 | inactive
O=C(CC(c1cccs1)N1Cc2ccccc2C1=O)Nc1ccc(F)c(F)c1 (stereo not given) | inactive
CCN1CCN(c2ncnc3c2cnn3-c2ccc(C)c(C)c2)CC1 | 9.53 µM (active)
Cc1cc(C)nc(SCc2nnc(SCC(=O)Nc3ncc(C)s3)n2Cc2ccco2)n1 | inactive
O=C(O)c1ccc2c(c1)N(Cc1ccc(F)cc1)C(=O)c1ccccc1S2=O (stereo not given) | inactive
COc1cccc(C2=CC(=O)C[C@H](c3ccc(F)cc3)C2)c1OC | inactive
O=C(Nc1ccnc(-c2ccncc2)n1)c1cccs1 | inactive
COc1ccccc1NC(=O)c1oc2ccccc2c1NC(=O)C(C)C | inactive
Cc1oc2ncn(CC(C)C)c(=O)c2c1C(=O)N1CCN(c2ccccc2F)CC1 | inactive
CCN1CCc2nc3sc(C(=O)Nc4ccccc4OC(F)(F)F)c(N)c3cc2C1 | inactive
CCOc1ccc(/C(O)=C2\C(=O)C(=O)N(c3ccc(OC)cc3)C2c2ccccc2[N+](=O)[O-])cc1 (stereo not given) | 8.49 µM (active)
COc1ccc(-n2c(SCC(=O)Nc3ccc(Cl)c(C)c3)nc3n[nH]c(C)c3c2=N)cc1 | inactive
COc1cccc2sc(N(CCCN(C)C)C(=O)C(c3ccccc3)c3ccccc3)nc12 | inactive
CCSc1ncc(Cl)c(C(=O)Nc2c(C(=O)c3ccccc3)oc3ccccc23)n1 | inactive
O=C(CCNC(=O)Cn1ccc2ccccc2c1=O)NCCC1=CCCCC1 | inactive
CCOc1cccc(C(=O)Nc2nnc(-c3cccs3)s2)c1 | 1.51 µM (active)
CC(C)(C)N1CC(c2nc3ccccc3n2Cc2ccc(F)cc2)CC1=O (stereo not given) | inactive
CCOC(=O)c1c(NC(=O)CNC2CCCc3ccccc32)sc(C(N)=O)c1C (stereo not given) | inactive
O=C(CCNC(=O)c1ccccc1Cl)NCc1ccco1 | inactive

SMILES | Potency
COCCN(Cc1ccccc1)C(=O)Cc1ccc(S(=O)(=O)N2CCOCC2)s1 | inactive
Cc1ccc(-n2ncc3c(Nc4cccc(C(=O)O)c4)ncnc32)cc1 | 0.953 µM (active)
COc1ccc2ncc3c(-c4ccc(C)c(C)c4)nn(CC(=O)NC4CCCC4)c3c2c1 | inactive
CC(C)Cc1nnc(NC(=O)CCNC(=O)c2ccccc2Cl)s1 | inactive
CCN(C(=O)COc1cccnc1[N+](=O)[O-])C1CCS(=O)(=O)C1 (stereo not given) | inactive
O=C(NC1CCCC1)C(NS(=O)(=O)c1ccc(Br)s1)c1ccccc1 (stereo not given) | inactive
COc1ccc(N2CCN(C(=O)COc3ccc4c(C)cc(=O)oc4c3)CC2)cc1 | inactive
N/C(=N\OC(=O)CC1CCCCC1)c1ccccc1 | 2.13 µM (active)
O=C(CSc1nnc(SCc2ccc(F)cc2)s1)Nc1ccc(C(=O)O)cc1 | 5.36 µM (active)
CC(C)(C)OC(=O)N/N=C/c1cn(-c2ccccc2)nc1-c1cccnc1 | inactive
CCOC(=O)C1(CCOC)CCN(Cc2cc3ccccc3s2)CC1 | inactive
CN1CCN(C2(CNC(=O)COc3ccc(C(C)(C)C)cc3)CCCCC2)CC1 | inactive
CC(C)(C)c1ccc(C(=O)CSc2ncn[nH]2)cc1 | 4.78 µM (active)
Cc1ccc(Nc2nc3ccccc3nc2-n2nc(C)cc2C)c(Cl)c1 | inactive
COc1ccc(C(=O)Nc2cc(C)c(NC(=O)c3ccccc3OC)cn2)cc1 | 2.13 µM (active)
COc1ccc(CN2CCN(C(=O)c3cc(C4CC4)nn3-c3ccccc3)CC2)cc1F | inactive
CCCN(CCC)CCNC(=O)Cn1cnc2sc(C)c(S(=O)(=O)N3CCC(C)CC3)c2c1=O | inactive
CCOc1cc(/C=C2/C(=N)N3OC(C)=CC3=NC2=O)ccc1OC | inactive
CCCCn1c(=N)c(S(=O)(=O)c2ccccc2)cc2c(=O)n3cccc(C)c3nc21 | inactive
COc1ccc(C(=O)NC2=NCCS2)c(OC)c1 | 6.01 µM (active)
COCCN(C(=O)CC1CCCCC1)c1c(N)n(CC(C)C)c(=O)[nH]c1=O | inactive
CCCN1CCc2nc(N3CCN(C)CC3)ncc2C1 | inactive
COc1ccc(-n2ncc3c(N4CCc5ccccc54)ncnc32)cc1 | 0.379 µM (active)
COC(=O)c1cc(NC(=O)c2cnc(SC)nc2-c2ccccc2)cc(C(=O)OC)c1 | inactive

SMILES | Potency
COc1ccc(C)cc1NC(=S)N1CCOCC1 | inactive
Cc1cc(=O)n2[nH]c(-c3cccc(Cl)c3)cc2n1 | 15.1 µM (active)
Cc1ccc(S(=O)(=O)N(CC(=O)Nc2ccc(Cl)cc2Cl)c2ccccc2C)cc1 | inactive
O=C(Nc1cccc(F)c1)NC1CCCc2ccccc21 (stereo not given) | inactive
COc1ccc(C2CC(c3cccs3)=NN2c2nc(C)c(C(C)=O)s2)cc1OC (stereo not given) | inactive
O=C(NCc1cccs1)C1CCN(S(=O)(=O)c2ccc3c(c2)OCCO3)CC1 | inactive
COc1cccc(CNC(=O)Cn2c(=O)c3cccn3c3ccc(F)cc32)c1OC | inactive
O=C(Nc1ccccc1F)c1ccc2c(c1)OCO2 | 19 µM (active)
CCOC(=O)c1cccc(NC(=O)Cn2cnc3nc4c(cc3c2=O)CCCC4)c1 | inactive
COc1cccc(C(=O)Nc2cccnc2)c1OC | inactive
Cc1cccc2c1-c1sc(C(=O)Nc3ccc(F)cc3F)cc1CO2 | inactive
NC(=O)c1cc(-c2cccnc2)nc2ccc(Br)cc12 | inactive
O=C(Nc1ccc2oc(-c3ccccc3F)nc2c1)c1ccco1 | 6.01 µM (active)
O=C(CCNS(=O)(=O)c1ccc(Br)cc1)NCC1CCCO1 (stereo not given) | inactive
CCn1c2ccccc2c2cc(NC(=O)Nc3ccc([N+](=O)[O-])cc3C)ccc21 | inactive
Cc1nnc(SCC(=O)NCCOc2ccc(Cl)cc2)n1-c1ccccc1 | inactive
Cc1cccc(-n2c(=O)c3c(c4cc(C)ccc4n3C)n(CC(=O)Nc3ccccc3Cl)c2=O)c1 | inactive
O=C(Cn1ncn2nc(-c3cccs3)cc2c1=O)NCc1cccc(Br)c1 | inactive
CSCCC(NC(=O)c1ccco1)C(=O)OCC(=O)Nc1ncc(Cl)c(C)c1Cl (stereo not given) | inactive
O=C(C1CCCN(S(=O)(=O)c2cccc3nonc23)C1)N1CCN(c2ccccc2F)CC1 (stereo not given) | inactive
COCCN(C(=O)C(C)C)c1nnc(-c2ccc(C(C)(C)C)cc2)s1 | 15.1 µM (active)
CCCC(=O)Nc1cc(C(=O)NCc2ccc(OC)cc2)ccc1S(=O)(=O)c1ccc(Cl)cc1 | inactive

From PubChem BioAssay AID588342 (National Center for Advancing Translational Sciences (NCATS), 2011)
